The campaign covered roughly 16,000 compounds. About 5,700 (36%) were called active. Not shown: some 24% with an inconclusive outcome. The list shows a part of the results. A number with no mark means an inactive call. The call rests on the fitted dose curve; in most records, active means well fitted curve in the direction sought with a large enough effect; inconclusive means small, poorly fitted or top-dose-only effect, or effect the other way; inactive means no such curve, though single readings can be large or run the other way.
On the % scale 0 is the no-effect control and ±100 the full control effect.

For the assay, the target named is Cytochrome P450 1A2 (Homo sapiens) (UniProt P05177). Put plainly: Cytochrome panel assay with activity outcomes. The following applies: recombinant CYP, pro-luciferin dealkylation, luminescence, p450-cyp1a2; series mostly up to 57.1 µM; activity, negative = inhibition: at the top concentration.
Sequence of Cytochrome P450 1A2 (Homo sapiens) (P05177 whole entry, looked up): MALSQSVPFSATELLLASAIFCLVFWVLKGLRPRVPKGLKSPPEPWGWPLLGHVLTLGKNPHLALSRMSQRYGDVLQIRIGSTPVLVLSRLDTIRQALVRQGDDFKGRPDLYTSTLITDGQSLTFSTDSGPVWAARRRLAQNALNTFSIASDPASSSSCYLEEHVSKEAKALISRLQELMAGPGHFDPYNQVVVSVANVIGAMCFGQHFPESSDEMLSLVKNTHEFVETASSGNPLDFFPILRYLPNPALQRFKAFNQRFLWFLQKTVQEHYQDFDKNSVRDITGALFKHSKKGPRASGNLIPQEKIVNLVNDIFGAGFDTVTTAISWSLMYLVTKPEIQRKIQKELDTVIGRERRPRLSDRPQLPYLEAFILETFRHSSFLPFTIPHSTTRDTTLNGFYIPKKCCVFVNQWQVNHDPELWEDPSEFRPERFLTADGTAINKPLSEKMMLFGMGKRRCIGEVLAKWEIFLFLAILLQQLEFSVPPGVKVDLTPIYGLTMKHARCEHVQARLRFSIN
For the molecule `C[C@@]12C(=O)OC(=O)[C@@]1(C)[C@H]1CC[C@@H]2O1`, the “activity, negative = inhibition” value was -6%.
For orientation: AC50 means the concentration at which the activity in the assay is half-maximal. Consider `C(=NC12CN3CN(CN(C3)C1)C2)c1cccs1`, for which the “activity, negative = inhibition” value is 3.17%.
Still for that read-out and setting: the result for `CCSc1nnc(C(N)Cc2ccccc2)o1` (stereo not given) reads -7.56%; that for `O=C(O)CS(=O)(=O)C(c1ccccc1)c1ccccc1`, -15.7% [at 2.29 µM]; that for `NC[C@H](CS(=O)(=O)O)c1ccc(Cl)cc1`, -14.4%.
As to `CC(=O)O[C@H]1CC[C@@]2(C)C(=CC[C@@H]3[C@H]2CC[C@]2(C)C(=O)CC[C@H]32)C1`, the activity, negative = inhibition is -16.8% [at 25.6 µM].
Turning to `O=P(Nc1c(Cl)cccc1Cl)(c1ccccc1)c1nc2c(s1)CCCC2` (stereo not given), the “activity, negative = inhibition” value is -1.03%.
For the molecule `CS(=O)(=O)Nc1ccc(Cc2noc(-c3ccc4[nH]cc(CCN)c4c3)n2)cc1`, the AC50 is 0.0316 µM (active).
Regarding `O=C(O)[C@@H]1[C@H](C(=O)O)[C@]2(Cl)C(Cl)=C(Cl)[C@@]1(Cl)C2(Cl)Cl`, the “activity, negative = inhibition” value is -14.5% [at 11.4 µM].
Still for that read-out and setting: the result for `CNC(=S)NC1CC2CCCC(C1)N2CC(C)C` (stereo not given) reads 8.76%; that for `C[C@@H]1O[C@H](OC2[C@@H](O)[C@H](O)C(O)[C@H](O)[C@H]2O)[C@@H](N)C[C@@H]1N=C(N)C(=O)O` (stereo not given in full), 1.22% [at 2.29 µM].
Take `C[C@@]12CC[C@H](O[C@@H]3O[C@H](CO)[C@@H](O)[C@H](O)[C@@H]3O)C[C@@H]1CC[C@H]1[C@H]2CC[C@@]2(C)[C@@H](C3=CCOC3=O)CC[C@]12O`: the “activity, negative = inhibition” value is -11.7% [at 11.4 µM].
Still for that read-out and setting: under `C[N+]1(C)CCc2cc3c(cc2[C@@H]1[C@@H]1OC(=O)c2c1ccc1c2OCO1)OCO3` stands -11.3%.
The same measure, in the same setting: under `COCCCN1Cc2ccccc2C1=N` stands 5.31%; under `NC(=O)c1ccc(C(=O)Nc2ccc([As](=O)(O)O)cc2)cc1`, -13.8% [at 2.29 µM]; under `COc1ccc(C[C@H]2NC[C@H](O)[C@@H]2OC(C)=O)cc1`, -31.9%.
As for `C[N+]1(C)[C@@H]2CC[C@H]1CC(OC(=O)c1c[nH]c3ccccc13)C2` (stereo not given in full), the “activity, negative = inhibition” value is -2.58%.
Same read-out and setting: under `COc1cc(CN2CCN(C(=O)COc3ccccc3)CC2)cc(OC)c1OC` stands 21.8%; under `COC1(CS(=O)c2ccccc2)CCN(CCc2c[nH]c3ccc(F)cc23)CC1` (stereo not given), -12.4%.
On the same count and under the same terms, the result for `N#Cc1ccc(CN2CCC3(CC2)CCN(C(=O)Oc2ccccc2)CC3)cc1` reads 1.15%.
For `CN(C)c1ccc(NC(=O)CN2C(=O)CN=C(c3ccccc3)c3ccccc32)cc1`, the half-maximal activity concentration (AC50) is 10 µM (active).
As for `N#CC(=C(/N)Sc1ccccc1N)/C(C#N)=C(/N)Sc1ccccc1N`, the AC50 is 31.6 µM (active).
`CN1CC[C@@]2(CCCN(C(=O)c3ccncc3)C2)C1`: the AC50 result is “inactive”.
For `C=CCN1C(=O)c2ccccc2Sc2ccc(C(=O)N3CCC4(CC3)OCCO4)cc21`, the “activity, negative = inhibition” value is -5.85%.
Regarding `c1cc(CN2CC3(CCNCC3)C2)ccn1`, the “activity, negative = inhibition” value was -9.36%.
Same read-out and setting: the result for `O=[N+]([O-])O[C@H]1CO[C@H]2[C@H]1OC[C@@H]2O[N+](=O)[O-]` reads 0.921% [at 25.6 µM].
Same read-out and setting: under `CCOC(=O)C1=C(C)OC(N)=C(C#N)C12C(=O)N(C)c1ccccc12` (stereo not given) stands 10.1%; under `COc1ccc2c(c1)CN([C@H](C)[C@@H]1CC[C@@H]3[C@H]4CC[C@H]5C[C@@H](O)CC[C@@]5(C)[C@H]4CC[C@]31C)CO2`, -17.9% [at 2.29 µM].
`CN1Cc2c(ccc3c2OCO3)[C@@H]2[C@@H](O)Cc3cc4c(cc3[C@@H]21)OCO4`: the AC50 is 2.51 µM (active).
For `O=C(Cc1ccc(Cl)c(Cl)c1)N1CCCC[C@H]1CN1CCCC1`, the “activity, negative = inhibition” value was -16.4%.
Regarding `CSC([N-]/N=C/c1cccc(C)n1)=[S]=[Cu].CS[C@H]([S-])[N-]/N=C/c1cccc(C)n1`, the AC50 was 0.631 µM (active).
Take `N#CC(C#N)=Cc1ccc(O)c(O)c1`: the AC50 was 5.01 µM (active).
The same measure, in the same setting: the result for `CC[C@@H]1CN2CCc3cc(OC)c(OC)cc3[C@H]2C[C@@H]1C[C@@H]1NCCc2cc(OC)c(OC)cc21` reads “inactive”.
As for `CC(C)COc1ccc(C2(C#N)CC[N+](C)(C)CC2)cc1`, the “activity, negative = inhibition” value was 17.9%.
In the case of `COc1ccccc1CC1C(=O)C2CCN1CC2` (stereo not given), the “activity, negative = inhibition” value was -5.49%.
Same read-out and setting: under `CC(=O)OCC1=C(C(=O)[O-])N2C(=O)[C@@H](NC(=O)CCC[C@@H](N)C(=O)[O-])[C@@H]2SC1.[Zn+2]` stands -8.72%; under `OCc1cnc[nH]1`, 2.94%; under `C[C@H](N)[C@@H](O)c1ccccc1`, 0.0945% [at 25.6 µM].
Take `CCn1cnc2c(Nc3cccc(Cl)c3)nc(N[C@@H]3CCCC[C@H]3N)nc21`: the AC50 was 15.8 µM (active).
`COc1cc([C@@H](O)CN)ccc1O`: the “activity, negative = inhibition” value is 2.29%.
As to `N[C@@H]1C[C@H]1c1ccccc1`, the half-maximal activity concentration (AC50) was 15.8 µM (active).
For the molecule `CC[C@]1(C2=NCCN2)Cc2ccccc2O1`, the “activity, negative = inhibition” value was -6.04%.
Turning to `CC(O)(CS(=O)(=O)c1cccc(C(F)(F)F)c1)C(=O)Nc1ccc(C(F)(F)F)cc1` (stereo not given), the “activity, negative = inhibition” value is -15.7%.
The same measure, in the same setting: under `CC(C)COC(=O)OCN1C(=O)CN(CCN2CC(=O)N(COC(=O)OCC(C)C)C(=O)C2)CC1=O` stands -4.86%.
Regarding `CCNC(=O)[C@@H]1O[C@@H](n2cnc3c(N)ncnc32)[C@@H](O)[C@H]1O`, the “activity, negative = inhibition” value is 4.94%.
As to `C[C@@H]1CC[C@@H]2N(C1)C[C@H]1[C@@](O)([C@H](O)C[C@]3(O)[C@H]4CC[C@H]5[C@]6(O)O[C@]4(C[C@]13O)[C@@]5(C)CC[C@@H]6O)[C@@]2(C)O`, the “activity, negative = inhibition” value was -15.8% [at 11.4 µM].
As for `CC(C)C[C@H](NP(=O)(O)O[C@@H]1O[C@@H](C)[C@@H](O)[C@@H](O)[C@H]1O)C(=O)N[C@@H](Cc1c[nH]c2ccccc12)C(=O)O`, the “activity, negative = inhibition” value was -1.79%.
For `C[C@]12CC[C@H]3c4ccc(O)cc4CC[C@@H]3[C@H]1CC[C@@H]2OC(=O)CCc1ccccc1`, the activity, negative = inhibition is -13.8% [at 2.29 µM].
`CCC1(C)CC(=O)NC(=O)C1`: the AC50 entry is “inactive”.
The same measure, in the same setting: under `Cc1c2cc[n+](CCN3CCCCC3)cc2c(C)c2c1[nH]c1ccc(O)cc12` stands 2.51 µM (active).
On to `COc1ccc(NC(=O)N2CCCC3(CCN(C(=O)Oc4ccccc4)CC3)C2)cc1`, for which the half-maximal activity concentration (AC50) was 12.6 µM (active).
`CC(C)CCC1(CCN)C(=O)NC(=O)NC1=O`: the activity, negative = inhibition is -13.1% [at 11.4 µM].
`C[C@H](N)c1cccc(Cl)c1Cl`: the AC50 is 1.26 µM (active).
The same measure, in the same setting: under `COC(=O)C(O)(c1c(C)[nH]c2ccccc12)C(F)(F)F` (stereo not given) stands 15.8 µM (active).
Consider `COc1cc(CCN)c(OC)c(OC)c1`, for which the AC50 is 3.16 µM (active).
Still for that read-out and setting: under `CC(C)CN1CCC2(CC1)CCN(C(=O)Oc1ccccc1)CC2` stands “inactive”; under `Ic1cncc(OC[C@@H]2CCN2)c1`, 0.398 µM (active).
`CC(=O)NCCc1c[nH]c2ccccc12`: the AC50 is 15.8 µM (active).
For the molecule `COc1cc([C@H]2c3cc4c(cc3[C@@H](O)[C@@H]3COC(=O)[C@H]23)OCO4)cc(OC)c1OC`, the “activity, negative = inhibition” value was -17.3%.
Turning to `C[N+]12CCC(CC1)[C@@H](OC(=O)C(O)(c1ccccc1)c1ccccc1)C2`, the activity, negative = inhibition was 1.75% [at 25.6 µM].

Source of the values: PubChem BioAssay AID1851 (National Center for Advancing Translational Sciences (NCATS), 2009).
